From PubChem BioAssay (EPA / NIEHS)
Inconclusive results are not listed. Active and inactive are the calls of the source. The calls were made as follows: active = hit-call score of the fitted dose curve at least 0.9, where 1 is the maximum; inconclusive = response in the unintended direction; inactive = score below 0.9.

test system: guinea pig Dopamine Transporter (DAT), gene 100714898; assay: NVS_TR_gDAT: NovaScreen (NVS) Transporter Assay for guinea pig Dopamine Transporter (DAT) (AID 2283369);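 also: active compounds lower bound radioligand signal relative to DMSO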
Method: NVS_TR_gDAT is a biochemical, single-readout assay that uses extracted gene-proteins from Guinea pig striatal membranes in a tissue-based cell-free assay. Measurements were taken 2 hours after chemical dosing in a 48-well plate.NVS_TR_gDAT is one of one assay component(s) measured or calculated from the NVS_TR_gDAT assay. It is designed to make measurements of radioligand binding, a form of binding reporter, as detected with scintillation counting signals by Filter-based radiodetection technology.Data from the assay component NVS_TR_gDAT was analyzed into 1 assay endpoint. This assay endpoint, NVS_TR_gDAT, was analyzed in the positive analysis fitting direction relative to DMSO as the negative control and baseline of activity. Using a type of binding reporter, loss-of-signal activity can be used to understand changes in the binding as they relate to the gene Slc6a3. Furthermore, this assay endpoint can be referred to as a primary readout, because the performed assay has only produced 1 assay endpoint. To generalize the intended target to other relatable targets, this assay endpoint is annotated to the transporter intended target family, where the subfamily is neurotransmitter transporter.
Binding assays used specific radioligands (tritiated, iodinated) with non-radioactive competitive displacement ligands in agonist or antagonist protocols (as indicated) and various reference compounds and inhibitors to titrate specific binding to receptors and transporters. Most enzyme assays (CYPs, kinases, phosphatases, proteases, HDACs) used recombinant protein and specific substrates (fluorescence mostly, some colorimetric and radioactive) and inhibitors, followed by a biochemical separation of substrate and product. All assays for the biochemical HTS were initially run in duplicate at a single concentration (10 uM for CYP450 assays and 25 uM for all others). Assay-chemical combinations meeting a pre-defined threshold (e.g., 30% inhibition and other criteria defined below) were then run in singleton concentration-response format with maximum concentration of 20 uM for CYPs and 50 uM for all others. Each assay was run with positive and negative controls, and concurrent controls on every plate. The follow-up (secondary) screen tested active chemical-pairs in concentration series, as well as a few additional assays not tested in the primary screen, some selected negative inactives, and several cases re-run in the concentration series for confirmatory purposes.

| SMILES | AC50 | outcome |
| --- | --- | --- |
| Cc1cc(F)ccc1-c1cc(N2CC[C@@H](O)[C@H]2CO)ncc1N(C)C(=O)C(C)(C)c1cc(C(F)(F)F)cc(C(F)(F)F)c1 | 8.3 µM (active) | – |
| CCCCCCCCCCCC[N+](C)(C)C | 25 µM (active) | – |
| Oc1ccc2ccccc2c1 | 21.3 µM (active) | – |
| c1ccc(C[n+]2cccc3ccccc32)cc1 | 10.1 µM (active) | – |
| Cc1occc1C(=O)Nc1ccc(C(=O)N2CCC(F)(F)/C(=C\C(=O)N3CCC(N4CCCCC4)CC3)c3ccccc32)cc1 | 7.8 µM (active) | – |
| COc1cccc([C@H](O)C2CCN(CCc3ccc(F)cc3)CC2)c1OC | 19.9 µM (active) | – |
| COc1ccc2cc(S(=O)(=O)N[C@H](CC(=O)N[C@H](Cc3ccc(CN4[C@H](C)CCC[C@@H]4C)cc3)C(=O)N(C)C(C)C)c3ccc4c(c3)OCO4)ccc2c1 | 13.9 µM (active) | – |
| CCCOC(=O)c1cc(O)c(O)c(O)c1 | 25 µM (active) | – |
| CCCCCc1ccc(N)cc1 | 25 µM (active) | – |
| Cc1ccc2oc(CN(Cc3ccccc3)C(=O)Nc3c(F)cc(F)cc3F)c(-c3ccc(Cl)cc3)c2c1 | – | inactive |
| CCCCOC(=O)c1ccc(O)cc1 | 25 µM (active) | – |
| CN(C)c1ccc(C(=C2C=CC(=[N+](C)C)C=C2)c2ccc(N(C)C)cc2)cc1 | 7.68 µM (active) | – |
| CCOC(=O)O[C@H](C)OC(=O)c1ccc2c(c1)cc(C(=O)NC1CCN(C(C)C)CC1)n2Cc1cc(-c2ccc(Cl)s2)on1 | 13.8 µM (active) | – |
| CCN(CC)C(=O)c1cc(S(=O)(=O)Cc2ccccc2)c(N2CCC(c3ccccc3)CC2)cc1N(CC)CCN(C)C | 6.53 µM (active) | – |
| COc1cc(C(=O)NC2CCN(C)CC2)ccc1Nc1ncc2c(n1)N(C1CCCC1)CC(F)(F)C(=O)N2C | 13.8 µM (active) | – |
| C[C@]12CC[C@@H]3c4ccc(O)cc4CC[C@H]3[C@@H]1CC[C@H]2O | 0.231 µM (active) | – |
| CN(C)C(=O)C1(N2CCCCC2)CCN(CC[C@@]2(c3ccc(Cl)c(Cl)c3)CN(C(=O)c3ccccc3)CCO2)CC1 | 6.54 µM (active) | – |
| O=C1c2ccccc2C(=O)N1CCc1noc(-c2ccc(CN3CCCCCC3)s2)n1 | 13.9 µM (active) | – |
| O=c1[nH]sc2ccccc12 | 40.5 µM (active) | – |
| NCc1cccc(C2CCN(C(=O)c3ccc(C#Cc4ccccc4F)o3)CC2)c1 | 10 µM (active) | – |
